The record followed here is PubChem BioAssay.

Assay [1] is described as follows: small-molecule microarray binders of probe aNog, primary screen, biochemical, biotinylated probe, 635/667 nm fluorescence (AID 1115).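 Note: probe is biotinylated aNog protein used at 0.15 µg/mL for 1 h at 4 C; z-score combines 667 nm fluorescence of each spot with its signal to noise.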 Conditions: higher = more signal.
Assay [2] addresses Torsin-1A-interacting protein 1 (Homo sapiens) (UniProt Q5JTV8). Briefly: LAP1 binders from COS7 cell lysate, primary screen, small-molecule microarray, 635/667 nm fluorescence (AID 1116). The note with it: COS7-hLAP1 lysate binding, 635 nm fluorescence, higher = more signal.
The target in another assay is Albumin (Bos taurus) (UniProt P02769). Briefly: bovine serum albumin binders on microarray, profiling panel, artefact control for SMM control protein annotation, biochemical, small-molecule microarray, Alexa647 label, 635/667 nm fluorescence (AID 1118).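 Note: score merges 667 nm emission intensity and signal-to-noise per printed compound spot.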 The note with it: BSA-A647 binding, fluorescence 635 nm, higher = more signal.
Assay [3] in a line: small-molecule microarray binders of probe aXIP, primary screen, biochemical, NeuroSMM set, 635/667 nm fluorescence (AID 1119).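 Note: probe is the protein aXip251-270 applied at 1 µg/mL to compound-printed slides; binding of probe to printed compounds measured as 667 nm fluorescence plus signal to noise.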 The note with it: higher = more signal, called active from +8 up or from −8 down.
Assay [4] in a line: small-molecule binders of probe aNOTCH3, primary screen, biochemical, small-molecule microarray, 635/667 nm fluorescence (AID 1120).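 Note: probe is a biotin-tagged antibody raised against NOTCH3 rather than NOTCH3 protein; score merges spot fluorescence near 667 nm with spot signal to noise.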 Conditions: higher = more signal.
Assay [5] in a line: small-molecule binders of probe aNOTCH2, primary screen, biochemical, small-molecule microarray, 635/667 nm fluorescence (AID 1121).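 Note: score merges feature fluorescence read at 667 nm with its signal to noise.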 Conditions: higher = more signal.
Assay [6] concerns the target Carbonic anhydrase 2 (Homo sapiens) (UniProt P00918). Briefly: CAII small-molecule binders, profiling panel, biochemical, small-molecule microarray, Alexa647-labelled CAII (AID 1122). Conditions: CAII-A647 binding fluorescence, higher = more signal.
Assay [7] is described as follows: COS7 lysate on small-molecule microarray, probe aHis, 635 nm (AID 1123).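 Note: z-score combines 667nm fluorescence intensity with signal-to-noise per printed compound spot.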 Conditions: COS7 cell lysate, fluorescence, higher = more signal.
A short description of assay [8]: compound binding in COS7 lysate, probe aLAP1, primary screen, cell lysate, small-molecule microarray (AID 1124).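 Note: lysate comes from COS7 cells expressing LAP1 and is applied at 0.3 µg/mL; score merges spot fluorescence near 667 nm with signal-to-noise over triplicate slides.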 The note with it: probe aLAP1, fluorescence, higher = more signal.
A further assay relates to Sam68 (KHDRBS1). The assay can be described thus: Sam68 small-molecule binders, primary screen, biochemical, small-molecule microarray, 635 nm fluorescence (AID 1125).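 Note: score merges 667 nm channel intensity with signal to noise over triplicate slides.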 The note with it: small-molecule microarray binding, higher = more signal.
Assay [9] deals with Chordin-like protein 2 (CHRDL2). Briefly: CHRDL2 small-molecule binders, primary screen, biochemical, small-molecule microarray, 635 nm fluorescence (AID 1126).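 Note: printed compound slides probed with Chrdl2 protein at 4 µg/mL for 1 h at 4 C; score merges 667 nm emission intensity with signal to noise over three replicate slides.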 Conditions: small-molecule microarray binding, fluorescence 635 nm; higher = more signal.
Assay [10] has as its target Concanavalin-A (Canavalia ensiformis) (UniProt P02866). Briefly: ConA small-molecule binders, primary screen, artefact control for SMM control protein annotation, biochemical, small-molecule microarray, Alexa647 label, 635 nm (AID 1127).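 Note: z combines 667 nm emission intensity with signal-to-noise across three replicate slides.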 The note with it: ConA-A647 binding fluorescence, higher = more signal.
Assay [11] in a line: anti-His antibody binders, primary screen, artefact control for SMM control protein annotation, biochemical, small-molecule microarray, 635 nm fluorescence (AID 1128).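 Note: score merges feature fluorescence with signal-to-noise for each printed compound spot.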 The note with it: anti-His Alexa647 antibody binding, higher = more signal.
Assay [12] concerns Human papillomavirus type 1a E7 protein (residues 1-88). The assay can be described thus: HPV1a E7 small-molecule binders, primary screen, biochemical, small-molecule microarray, residues 1-88, 635 nm (AID 1129). Conditions: small-molecule microarray binding, fluorescence 635 nm; higher = more signal.
Assay [13] concerns the target Focal adhesion kinase 1 (Homo sapiens) (UniProt Q05397). The assay can be described thus: small-molecule microarray binders of FAK, primary screen, biochemical, 635/667 nm fluorescence, BSA, DTT (AID 1130).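 Note: composite of spot emission at 667 nm and signal to noise over triplicate slides.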 The note with it: PTK2 binding, 635 nm fluorescence, higher = more signal.
Assay [14] has as its system Fibrinogen (Alexa647-labelled). Briefly: fibrinogen binders on compound microarrays, profiling panel, artefact control for SMM control-protein annotation, biochemical, small-molecule microarray, 635/667 nm fluorescence (AID 1131).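 Note: z-score merges 667 nm fluorescence with per-spot signal-to-noise over triplicate slides.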 Conditions: fibrinogen-A647 binding fluorescence, higher = more signal.
Assay [15] addresses Follistatin (Homo sapiens) (UniProt P19883). Briefly: follistatin binders on small-molecule microarrays, primary screen, biochemical, small-molecule microarray, 635/667 nm fluorescence (AID 1132). Conditions: FST binding, 635 nm fluorescence, higher = more signal.
Assay [16] addresses Fibroblast growth factor 2 (Homo sapiens) (UniProt P09038). Briefly: FGF2 binders on small-molecule microarrays, primary screen, biochemical, small-molecule microarray, 635/667 nm fluorescence (AID 1133). Conditions: small-molecule microarray binding, FGF2, fluorescence 635/667; higher = more signal.
Assay [17] in a line: mitochondrial membrane potential change in A549 cells, profiling panel, cell-based, JC-1 fluorescence, basal, 24 h, 100 nL (AID 1138).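 Note: A549 lung adenocarcinoma cells under basal conditions with no added stimulus; test concentration not given here.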 Conditions: higher = more signal.
A further assay deals with Lefty1. Briefly: Lefty1 binders on small-molecule microarrays, primary screen, biochemical, small-molecule microarray, 635/667 nm fluorescence (AID 1139). The note with it: small-molecule microarray binding, fluorescence 635/667; higher = more signal.

Active and inactive are the calls of the source.

Torsin-1A-interacting protein 1 (Homo sapiens), sequence (Q5JTV8 whole entry, looked up): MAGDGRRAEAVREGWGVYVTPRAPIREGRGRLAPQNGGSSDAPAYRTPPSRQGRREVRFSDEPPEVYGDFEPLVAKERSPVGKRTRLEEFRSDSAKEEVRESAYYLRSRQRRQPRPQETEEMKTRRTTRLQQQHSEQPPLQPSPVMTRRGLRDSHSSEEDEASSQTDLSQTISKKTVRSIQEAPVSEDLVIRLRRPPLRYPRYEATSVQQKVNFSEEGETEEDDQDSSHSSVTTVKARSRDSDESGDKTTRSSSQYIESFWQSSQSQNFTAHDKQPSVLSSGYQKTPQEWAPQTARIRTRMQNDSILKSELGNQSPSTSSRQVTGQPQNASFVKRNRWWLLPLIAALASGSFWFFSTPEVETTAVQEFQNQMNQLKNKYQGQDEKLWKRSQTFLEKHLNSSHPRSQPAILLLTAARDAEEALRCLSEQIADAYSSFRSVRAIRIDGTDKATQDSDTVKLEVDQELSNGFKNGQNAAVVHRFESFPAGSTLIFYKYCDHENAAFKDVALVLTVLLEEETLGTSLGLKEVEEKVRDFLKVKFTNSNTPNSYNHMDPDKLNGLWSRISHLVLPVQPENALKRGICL
Albumin (Bos taurus), sequence (P02769 whole entry, looked up): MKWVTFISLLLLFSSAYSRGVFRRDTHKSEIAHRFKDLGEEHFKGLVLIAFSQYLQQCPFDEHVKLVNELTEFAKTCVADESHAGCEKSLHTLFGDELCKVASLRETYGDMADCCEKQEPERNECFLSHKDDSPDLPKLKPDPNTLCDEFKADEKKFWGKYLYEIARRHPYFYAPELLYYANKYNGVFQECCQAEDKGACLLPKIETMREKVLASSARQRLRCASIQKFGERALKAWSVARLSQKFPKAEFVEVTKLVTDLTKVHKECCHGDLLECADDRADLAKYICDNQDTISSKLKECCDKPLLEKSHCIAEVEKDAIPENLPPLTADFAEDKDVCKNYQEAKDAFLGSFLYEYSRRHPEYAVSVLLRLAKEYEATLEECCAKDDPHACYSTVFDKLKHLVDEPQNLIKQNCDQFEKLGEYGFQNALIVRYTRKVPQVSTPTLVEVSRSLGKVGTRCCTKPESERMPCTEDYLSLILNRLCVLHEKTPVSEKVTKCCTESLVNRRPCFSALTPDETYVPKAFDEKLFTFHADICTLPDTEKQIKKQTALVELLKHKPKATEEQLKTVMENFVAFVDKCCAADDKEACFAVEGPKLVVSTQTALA
Concanavalin-A (Canavalia ensiformis), sequence (P02866 whole entry, looked up): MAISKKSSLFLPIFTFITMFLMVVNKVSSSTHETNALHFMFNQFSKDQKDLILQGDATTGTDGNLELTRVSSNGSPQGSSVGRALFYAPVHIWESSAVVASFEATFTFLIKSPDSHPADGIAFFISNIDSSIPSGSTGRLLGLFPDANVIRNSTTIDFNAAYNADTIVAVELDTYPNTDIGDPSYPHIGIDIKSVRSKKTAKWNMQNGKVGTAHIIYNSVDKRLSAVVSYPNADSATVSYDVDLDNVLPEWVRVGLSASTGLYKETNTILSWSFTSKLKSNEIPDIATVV
Follistatin (Homo sapiens), sequence (P19883 whole entry, looked up): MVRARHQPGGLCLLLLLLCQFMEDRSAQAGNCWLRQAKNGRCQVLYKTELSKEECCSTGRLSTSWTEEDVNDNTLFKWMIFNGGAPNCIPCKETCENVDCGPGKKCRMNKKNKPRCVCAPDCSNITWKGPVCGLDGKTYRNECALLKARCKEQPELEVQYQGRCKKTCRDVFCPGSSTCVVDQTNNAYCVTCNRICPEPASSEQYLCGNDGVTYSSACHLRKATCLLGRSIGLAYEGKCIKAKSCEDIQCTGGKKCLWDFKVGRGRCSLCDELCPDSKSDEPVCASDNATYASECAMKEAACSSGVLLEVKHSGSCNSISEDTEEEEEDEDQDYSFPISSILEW
Fibroblast growth factor 2 (Homo sapiens), sequence (P09038 whole entry, looked up): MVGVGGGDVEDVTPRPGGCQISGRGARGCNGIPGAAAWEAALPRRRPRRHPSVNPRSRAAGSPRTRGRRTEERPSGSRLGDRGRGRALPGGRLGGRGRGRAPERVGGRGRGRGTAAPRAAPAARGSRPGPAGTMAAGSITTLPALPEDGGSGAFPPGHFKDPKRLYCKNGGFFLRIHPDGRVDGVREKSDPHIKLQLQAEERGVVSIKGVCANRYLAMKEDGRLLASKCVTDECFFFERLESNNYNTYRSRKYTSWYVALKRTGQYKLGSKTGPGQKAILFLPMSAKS
Focal adhesion kinase 1 (Homo sapiens), sequence (Q05397 whole entry, looked up): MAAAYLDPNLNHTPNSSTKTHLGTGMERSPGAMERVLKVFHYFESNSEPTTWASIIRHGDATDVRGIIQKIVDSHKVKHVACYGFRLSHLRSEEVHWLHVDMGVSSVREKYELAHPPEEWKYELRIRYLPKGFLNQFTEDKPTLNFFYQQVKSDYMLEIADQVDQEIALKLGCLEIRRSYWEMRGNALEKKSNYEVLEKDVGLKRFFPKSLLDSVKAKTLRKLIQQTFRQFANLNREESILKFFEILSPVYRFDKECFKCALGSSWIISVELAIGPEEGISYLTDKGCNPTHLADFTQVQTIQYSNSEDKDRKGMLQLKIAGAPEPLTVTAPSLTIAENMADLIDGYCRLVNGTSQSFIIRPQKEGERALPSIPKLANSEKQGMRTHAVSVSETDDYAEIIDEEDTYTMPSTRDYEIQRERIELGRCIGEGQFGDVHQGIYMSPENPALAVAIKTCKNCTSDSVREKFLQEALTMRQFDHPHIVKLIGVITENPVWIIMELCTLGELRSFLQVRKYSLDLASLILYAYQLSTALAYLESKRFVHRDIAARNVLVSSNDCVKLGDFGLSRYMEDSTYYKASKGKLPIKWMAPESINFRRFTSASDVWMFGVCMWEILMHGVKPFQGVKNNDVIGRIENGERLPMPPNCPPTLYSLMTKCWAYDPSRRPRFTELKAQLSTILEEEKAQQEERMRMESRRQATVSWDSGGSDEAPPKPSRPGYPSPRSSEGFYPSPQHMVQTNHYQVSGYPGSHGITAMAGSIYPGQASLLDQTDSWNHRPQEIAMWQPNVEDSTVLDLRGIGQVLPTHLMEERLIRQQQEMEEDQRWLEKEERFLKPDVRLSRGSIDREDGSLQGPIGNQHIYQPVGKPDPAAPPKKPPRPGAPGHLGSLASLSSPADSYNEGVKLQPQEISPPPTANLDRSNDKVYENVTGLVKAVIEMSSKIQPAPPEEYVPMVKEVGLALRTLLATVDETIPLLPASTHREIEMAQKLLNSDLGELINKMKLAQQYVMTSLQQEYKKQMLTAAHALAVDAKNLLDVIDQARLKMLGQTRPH

On to `O=C(O)[C@H]1C[C@H]2C(=O)N[C@@H](Cc3ccccc3)C(=O)N2[C@H]1c1ccc(O)cc1`, for which the composite z-score in assay [1] is 0.586; in assay [2], 0.777; with Albumin (Bos taurus), -0.728; in assay [4], -0.0918; in assay [5], -0.0415; in assay [6], 0.659. The composite z-score was 1.88 in assay [7]; 0.414 in [8]; 1.08 in the assay with Sam68 (KHDRBS1); -0.372 in assay [9]; 0.956 in [10]; 1.19 in assay [11]. The composite z-score in assay [12] was -0.514; in assay [13], 0.171; in assay [14], -0.0232; in assay [15] it was 1.26; in assay [16], 0.677; in the assay on Lefty1 it was 0.438. Moreover, in [3], the composite Z-score is 1.09 (inactive). The compound further returned a z-score in [17] of 1.2.

Take `C=C(COC)C(=O)CC[C@H](OC(=O)c1ccccc1-c1ccccc1C(=O)O)c1ccccc1OCCO`: the composite z-score in [1] was 0.0707; in assay [2] it was 0.423; with Albumin (Bos taurus), -0.714; in [4], -0.0881; in [5], -0.126; in assay [6], 0.59. The composite z-score in assay [7] was 0.125; in [8] it was 0.283; with Sam68 (KHDRBS1), 0.452; in assay [9] it was -0.0006; in [10] it was 0.7; in [11], -0.307. In addition, the composite z-score in [12] is 0.536; in [13], -0.203; in assay [14], -0.591; in assay [15], 0.905; in assay [16] it was 0.855; in the assay on Lefty1, 0.655. For the same compound, the composite Z-score in [3] was 1.42 (inactive). This compound registered a z-score in assay [17] of 0.904.

In the case of `C=CCNC(=O)[C@H]1[C@@H]2C(=O)O[C@@H](c3ccccc3)[C@@H](c3ccccc3)N2[C@@H](c2ccc(OCCO)cc2)[C@]12C(=O)Nc1ccc(C#CCCO)cc12`, the composite z-score was 0.332 in assay [1]; 1.42 in assay [2]; 0.321 in the assay with Albumin (Bos taurus); 0.116 in assay [4]; -0.13 in assay [5]; 0.394 in assay [6]. In addition, the composite z-score was 1.86 in assay [7]; 0.725 in assay [8]; 1.14 in the assay on Sam68 (KHDRBS1); 0.089 in assay [9]; 0.783 in assay [10]; -0.0886 in assay [11]. Further, the composite z-score in assay [12] was 1.11; in assay [13], 0.418; in assay [14], 0.61; in assay [15], 1.3; in assay [16], 0.327; with Lefty1, 0.909. Besides, the composite Z-score in [3] is 0.512 (inactive). In assay [17], this compound gave a z-score of 0.187.

Take `CCCCCN1CC=CC23O[C@@H]4/C=C\CCC(C)OC(=O)C4[C@H]2C(=O)N(CCO)[C@@H]3C1=O` (stereo not given in full): the composite z-score in assay [1] was 0.552; in [2], -0.0418; with Albumin (Bos taurus) it was -1.09; in assay [4], -0.28; in [5] it was -0.172; in assay [6] it was 0.905. Besides, the composite z-score in assay [7] is 0.663; in assay [8] it was 0.0877; in the assay on Sam68 (KHDRBS1) it was -0.106; in assay [9] it was -1.79; in assay [10], -0.773; in [11], 1.31. For the same compound, the composite z-score is -0.85 in assay [12]; -0.081 in [13]; -2.44 in [14]; -0.869 in assay [15]; -1.2 in assay [16]; -0.853 in the assay on Lefty1. Besides, in assay [3], the composite Z-score is 0.547 (inactive). In assay [17], this compound displayed a z-score of 0.33.

Regarding `C=CC[C@@]1(C(=O)NCc2ccccc2)N=C(c2ccc(OCCCO)cc2)O[C@@H]1c1ccccc1`, the composite z-score in assay [1] is 0.49; in [2], 1.68; with Albumin (Bos taurus), 0.864; in assay [4], 0.0762; in [5] it was -0.061; in [6] it was 0.493. For the same compound, the composite z-score in assay [7] is 2.56; in assay [8] it was 0.268; with Sam68 (KHDRBS1), 0.966; in [9], -0.353; in assay [10], 0.454; in [11], 1.11. Further, the composite z-score in assay [12] was 1.16; in [13], 0.997; in [14], -0.017; in [15], -0.646; in assay [16], -1.1; with Lefty1, -0.865. Besides, in assay [3], the composite Z-score was 0.118 (inactive). The z-score in assay [17] was 0.215.

In the case of `C=C1C=C(Br)C2(OCCCO2)[C@H]2OC12` (stereo not given in full), the composite z-score in assay [1] is -0.491; in assay [2], -0.0068; with Albumin (Bos taurus), -0.888; in [4] it was 0.0642; in assay [5], -0.148; in [6], -0.128. Further, the composite z-score was -0.529 in [7]; -0.0289 in assay [8]; -0.404 in the assay on Sam68 (KHDRBS1); 0.646 in assay [9]; -0.71 in [10]; -1.16 in [11]. In addition, the composite z-score in assay [12] was -0.315; in assay [13], 0.0354; in [14] it was -1.01; in [15], 0.442; in [16] it was 0.245; in the assay with Lefty1, 0.743. Besides, the composite Z-score in [3] was 2.51 (inactive). Also, in assay [17], the z-score is 0.939.

As to `C[N+](C)(C)CCCC[C@@H]1NC(=O)[C@H]2C[C@@H](C(=O)NCCCCCN)[C@@H](c3cccc(OCCO)c3)N2C1=O`, the composite z-score was 0.708 in [1]; 1.91 in assay [2]; 0.913 with Albumin (Bos taurus); 0.23 in assay [4]; -0.0633 in [5]; 0.801 in assay [6]. Further, the composite z-score in [7] was 2.41; in assay [8], 1.34; with Sam68 (KHDRBS1) it was 0.965; in assay [9], -0.0742; in assay [10], 1.13; in assay [11], 2.45. Moreover, the composite z-score in assay [12] came out at 1.07; in assay [13] it was 0.535; in [14] it was 0.789; in assay [15] it was 1.19; in assay [16], 0.327; in the assay on Lefty1, 0.17. Also, the composite Z-score in assay [3] was 0.268 (inactive). This compound also yielded a z-score in assay [17] of -0.102.

Take `C=CC[C@@H](OC(=O)Nc1ccc(SC)cc1)c1ccc(OCCO)cc1`: the composite z-score was 0.133 in [1]; 1.01 in assay [2]; -0.733 with Albumin (Bos taurus); -0.267 in assay [4]; -0.179 in assay [5]; 0.758 in assay [6]. For the same compound, the composite z-score was 1.99 in [7]; 0.105 in [8]; 0.655 in the assay with Sam68 (KHDRBS1); -2.01 in assay [9]; -0.264 in assay [10]; 2.42 in assay [11]. Besides, the composite z-score in assay [12] is -0.0392; in [13] it was -0.783; in [14] it was -1.58; in assay [15] it was -1.15; in assay [16], -0.991; in the assay with Lefty1 it was -0.763. In assay [3], the composite Z-score was 0.667 (inactive). For the same compound, the z-score in assay [17] was determined as 0.844.
